A selection: hits, their analogues and other compounds. The true share with any hit is near 2.7%.
IP6K1 inh – inhibitors of human IP6K1 | Q92551 | IP6K1 kinase, ADP-Glo luminescence, 2 h; stronger effect = lower value | activity change, % (series mostly up to about 58 µM) | 140,000 compounds, 0.81% hits; in the data active = activity change below about -25%
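ADP-Glo luminescence measures ADP made by human IP6K1 during a 2 h RT reaction with ATP/IP6 (mix at 1.3 mM/130 uM); top library doses 57.5 and 19.1 uM final.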
KDM5B inh – KDM5B demethylase inhibition; 220,000 compounds, 2.6% hits; AID 1347165; KDM5B demethylase, FDH-coupled NADH fluorescence (FDH is formaldehyde dehydrogenase); Potency, µM (doses to about 57.7 µM), usual class: inhibitors; Q9UGL1; active = well fitted inhibition curve with a large enough effect; inconclusive = small, poorly fitted or top-dose-only effect; inactive = no such curve, though single readings can be large or run the other way; note: nearly all actives have a fitted effect of over 70% in size
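KDM5BΔAP (200 nM final) in 50 mM HEPES pH 7.5, 0.01% Tween-20 was preincubated 10 min at RT with compound over a concentration range. Substrate mix (H3K4me3 12.5 µM, α-KG 25 µM, Fe²⁺, ascorbate, NAD⁺, FDH) was added, and NADH fluorescence change over 30 min gave dose-response curves.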
Hits are given with their value; – = inactive; ? = inconclusive; · = not tested or not shown.

SMILES | IP6K1 inh | KDM5B inh
Cc1c(Cl)cccc1NCC(=O)N1CCN(S(C)(=O)=O)CC1 | · | –
Cc1cc(C)c(CNC(=O)c2nc(-c3cccc(F)c3)cc3c2ccn3C(C)C)c(=O)[nH]1 | – | –
N#Cc1cccc(N2CCC(Oc3ccc(Cl)cc3)(C(=O)O)CC2)n1 | – | ?
CC(=O)Nc1cccc(-c2ccc3c(n2)CN(Cc2ccccc2C)C(=O)CO3)c1 | – | –
CN1CCN(C(=O)c2cc(-c3ccc(C(F)(F)F)cc3)nc3c2cnn3C)CC1 | – | ·
O=C(NCc1ccccc1Cl)C1CCCN(Cc2cccc(-c3cccs3)c2)C1 (configuration not stated) | – | ·
O=C(NCCc1ccccn1)C1CCC1 | · | –
O=C(Nc1ccccc1C(=O)NC1CCCC1)c1cnc2ccccc2n1 | · | –
CCn1c(CNC(C)c2ccccc2)nc2cc(S(=O)(=O)N3CCOCC3)ccc21 (configuration not stated) | · | –
COc1ccccc1-c1ccc(CN2CCC(N[S+](=O)([O-])c3c(C)noc3C)C2)cc1 (configuration not stated) | – | ·
CCC(C)Nc1ccc2c(cc1=O)[C@@H](NC(C)=O)CCc1cc(OC)c(OC)c(OC)c1-2 (some centres not stated) | · | –
COc1cccc(C(=O)N[C@@H]2CN(c3ncccn3)C[C@H]2CN(C)C)c1C | – | 32µM
COCCN1C(=O)c2ccccc2C(C(=O)NCc2ccccc2Cl)C12CCCC2 (configuration not stated) | – | ?
COc1cc(NC(=O)c2ccccc2)c(OC)cc1NC(=O)CCc1ccc(-c2ccccc2)o1 | · | –
CCCNC(=O)CCc1ccnc(N2CCOCC2)c1 | – | 28.2µM
O=c1cc(-c2ccccn2)oc2c(NC3CCOCC3)nccc12 | – | 32µM
N#Cc1nc(-c2ccc(S(=O)(=O)N3CCCC3)cc2)oc1NCCCN1CCOCC1 | · | –
COCCOc1cc(-c2noc([C@@H]3CCCN3Cc3ccncc3)n2)ccn1 | – | 35.5µM
Oc1ccccc1CN1CCNc2cnc(OCc3cccnc3)cc2C1 | – | ?
Cc1c(Cl)cccc1NC(=O)NCc1c(-n2cccc2)sc2c1CCCC2 | – | –
COc1ccc(OCC2(C)COc3ccc(C(=O)Nc4ccc(OC)nc4)cc3N2)cc1 (configuration not stated) | – | 40µM
COC(=O)CNC(=O)c1ccc2nccn2c1 | – | 112µM
Cc1cccc(C(=O)N2CCC(Oc3ccccc3F)(C(=O)O)CC2)c1 | – | –
COC(=O)c1c(C)oc2ccc(OS(C)(=O)=O)cc12 | · | –
O=C(NCCCc1ccccc1)c1n[nH]c2c1CN(C(=O)c1cccc(Cl)c1)CC2 | – | ·
SMILES | IP6K1 inh | KDM5B inh
COCCN1C(=O)c2ccccc2C(C(=O)NCCc2c[nH]c3ccccc23)C12CCCC2 (configuration not stated) | – | 22.4µM
O=C(NCC(F)(F)F)C1CCCN1c1nccc(Nc2ccccc2F)n1 (configuration not stated) | – | ·
COc1ccc(CCNC(=O)c2cc3n(n2)CC(c2ccc4c(c2)OCO4)OC3)cc1OC (configuration not stated) | – | 28µM
O=C(COc1ccc(F)cc1)NCC1Cn2cccc2CN1Cc1ccccc1 (configuration not stated) | – | 25µM
Cc1ccc(C)c(N2CCN(C(=O)c3cc4cc([N+](=O)[O-])ccc4oc3=O)CC2)c1 | · | –
COc1ccc2[nH]c3c(c2c1)CCNC31CCN(C(=O)C2CC2)CC1 | – | ?
COc1ccccc1C(=O)N[C@@H]1CN(c2ncccn2)C[C@H]1CN(C)C | – | ?
Cc1noc(C)c1-c1cc2c(cc(-c3ccccc3)n2C)c(-c2cnn(C)c2)n1 | – | 35µM
Cc1ccc(-c2noc(CNC(=O)Nc3ccccc3)n2)cc1 | · | –
COCCNC(=O)C(NC(=O)c1ccccc1)C1CCN(C(=O)C2CC2)CC1 (configuration not stated) | – | 18µM
CN1CCN(Cc2ccc(-c3cnc4c(OCc5ccccc5)nccn34)cc2)CC1 | – | 31.6µM
C#CCNC(=O)c1nc(-c2ccc(Cl)cc2)c2cnccn12 | – | 40µM
CC(=O)N1CCN(C(=O)c2nc(N)nc3c2CCCC3)CC(O)C1 (configuration not stated) | – | 25µM
N#C/C(=C/c1cc(Cl)ccc1OCc1cccnc1)c1ccc(C(F)(F)F)cn1 | · | –
O=C(/C=C/c1ccccc1)OCC(=O)c1ccc(Br)s1 | · | –
Cc1ccc(C(=O)COC(=O)COc2ccc(Cl)c(C)c2)c(C)c1 | · | –
COc1ccc(-c2nc(C)nc3c2CCN(Cc2ccnn2C)CC3)cc1 | – | 20µM
COc1ccc(OC)c(CNC(=O)c2nn(C)c3c2CSc2ccccc2-3)c1 | – | ?
O=C(Nc1ccccc1C(F)(F)F)n1ncc2cc(Cl)ccc21 | – | –
O=C(Nc1cccc(Cl)c1)c1nc2sccn2c1-c1cccc(C(F)(F)F)c1 | – | ·
CCOc1nccn2c(-c3ccc(CN4CCNC(=O)C4)cc3)cnc12 | – | 35µM
Cc1ccc(C(=O)NCc2cccnc2Oc2ccccc2F)c(=O)n1C | – | 28µM
N#CC1=C(N)Oc2n[nH]c(-c3ccccc3)c2C12C(=O)N(Cc1ccc(F)cc1)c1ccccc12 (configuration not stated) | · | –
COc1ccc(-n2cc(CN3C[C@@H](C)O[C@@H](C)C3)c(-c3cccc(F)c3)n2)cc1 | – | ?
Cc1ccc2cc(C(=O)N(Cc3ccco3)C3CC3)[nH]c2c1 | · | –
Cc1ncoc1C(=O)NCc1cc(Cl)cc2c(C)c(-c3ccccc3)[nH]c12 | – | 35.5µM
O=c1c2nc(-c3cccnc3)ccc2ncn1-c1ccc(F)cc1F | – | –
Cc1cccc(CC(=O)NC2CCN(c3cc(-c4cccs4)[nH]n3)C2)c1 (configuration not stated) | – | ?
O=C1c2cc(N3CCOCC3)nc(-c3cccc(F)c3)c2CN1Cc1ccccc1 | – | 31.6µM

Bioassay records: PubChem, National Center for Advancing Translational Sciences (NCATS)
